Screens as filed in PubChem BioAssay.
FLuc counter = inhibits or activates purified firefly luciferase, miR-21 counter-screen; P08659; purified FLuc, Km substrates, luminescence inhibition; Potency, µM (doses to about 57.5 µM), for the others: top-dose activity change, negative = inhibition, actives largely listed as inhibitors; 360,000 tested, 6.9% active; AID 588342;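 note: plate controls were vehicle for no effect and reference inhibitor for full effect; nearly all actives have a fitted effect of over 55% in size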
Target sequence (P08659 whole entry, looked up): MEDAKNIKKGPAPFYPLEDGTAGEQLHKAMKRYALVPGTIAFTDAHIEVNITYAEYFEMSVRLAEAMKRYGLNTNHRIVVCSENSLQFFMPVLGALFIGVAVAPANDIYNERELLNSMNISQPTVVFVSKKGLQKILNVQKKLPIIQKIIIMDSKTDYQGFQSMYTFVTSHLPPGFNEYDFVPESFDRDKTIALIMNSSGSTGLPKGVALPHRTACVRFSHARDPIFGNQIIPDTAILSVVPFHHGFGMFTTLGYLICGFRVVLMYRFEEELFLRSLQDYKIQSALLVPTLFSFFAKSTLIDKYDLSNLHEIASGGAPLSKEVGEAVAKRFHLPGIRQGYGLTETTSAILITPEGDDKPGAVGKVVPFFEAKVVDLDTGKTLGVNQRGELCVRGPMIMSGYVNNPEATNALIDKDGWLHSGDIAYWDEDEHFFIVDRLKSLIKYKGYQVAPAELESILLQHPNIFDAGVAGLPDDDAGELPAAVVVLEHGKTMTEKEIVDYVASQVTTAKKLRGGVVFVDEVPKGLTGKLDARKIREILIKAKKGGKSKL
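Biochemical qHTS of compounds, final roughly 60 µM downward over six points, against 10 nM purified firefly luciferase using Km concentrations of substrates (10 uM D-luciferin, 10 uM ATP) in Tris acetate pH 7.5 buffer; luminescence output.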
Rab9 promoter act = activators of Rab9 promoter. Potency, µM (series often up to 9.22 µM), for inactives: top-dose activation, negative = inhibition, most hits filed as activators. 320,000 tested, 2.8% active. Huh7 Rab9 promoter-luciferase reporter, luminescence, 24 h; note: % of control where 0% means no effect; nearly all actives have a fitted effect of over 60% in size
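Luminescence from Amplite-detected luciferase (10 minutes, ambient) reports Rab9 promoter activation. Before that, stable Rab9-luciferase Huh7 cells (1500/well, reduced-serum OP-MEM I plus 10% FBS) were exposed to compound for 24 hours at 37C.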
NPC1 prom act = NPC1 promoter activation; Huh7 NPC1 promoter luciferase reporter, 24 h; Potency, µM (series often up to 9.22 µM), for the others: top-dose activation, usual class: activators; 320,000 tested, 2.4% active; note: % of control where 0% means no effect; nearly all actives have a fitted effect of over 60% in size
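Compounds in DMSO were transferred onto Huh7 NPC1-luciferase reporter cells pre-incubated 2 h; after 24 h at 37 °C, Amplite reagent was dispensed and luminescence recorded 10 min later.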
ELG1 genotoxic = inducers of genotoxicity in HEK293T ELG1-luciferase cells; HEK293T ELG1-luciferase reporter, luminescence, 16 h; Potency, µM (series often up to 46 µM), for inactives: at the highest dose activity change, positive = activation, most hits filed as activators; 330,000 tested, 1.3% active; note: % of control where 0% means no effect; nearly all actives have a fitted effect of over 60% in size
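ELG1-luciferase HEK293T cells, 2,000/well; compound pinned in; 16 hr, 37 °C, 5% CO2; ONE-Glo, 30 min RT; luminescence on CCD imager.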
Luc counter = counter-screen: inhibitors of Kinase-Glo firefly luciferase; Q27757; Kinase-Glo luciferase, ATP luminescence, 8 min; Potency, µM (doses to about 38.3 µM), without a hit: at the highest dose activity change, negative = inhibition, hits mostly inhibitors; AID 1379; 200,000 tested, 0.28% active; note: % is set by controls: 0 for no effect and ±100 for the full control effect; nearly all actives have a fitted effect of over 60% in size
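Substrate mix (final 50 mM imidazole pH 7.2, 50 mM KCl, 7 mM MgCl2, 10 uM ATP, 0.01% Tween 20, 0.05% BSA) plus pin-tool compound, then Kinase-Glo detection mix; 8 min ambient, luminescence read.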
SMN2 splice enh = SMN2 splice variant enhancement | HEK293 SMN2-luciferase splicing reporter, luminescence, 30-36 h | Potency, µM (titrated, usually from 46.1 µM), without a hit: at the top dose activity change, positive = activation, usual class: activators | 210,000 tested, 2.8% active; note: % of control where 0% means no effect; nearly all actives have a fitted effect of over 55% in size
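HEK293 cells carry an SMN2 minigene-luciferase reporter in which exon 7 inclusion puts luciferase in frame. Cells were seeded at 2000 cells/well, attached for 10-12 hours, then exposed to compounds for 30-36 hours at 37C before ONE-Glo luminescence.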
Starred values were filed as active, the others as inactive; ? = inconclusive; nt = no result given; [ ] = remark or other dose. In the library only some 7.5% were active in any assay of this set; here they are far more common. Calls come from the whole dose curve; as a rule, active = well fitted curve in the direction sought with a large enough effect; inconclusive = small, poorly fitted or top-dose-only effect, or another doubt; inactive = no such curve, though single readings can be large; an effect the other way counts as inactive or inconclusive. Potency is the fitted concentration of half-maximal effect.

SMILES	FLuc counter	Rab9 promoter act	NPC1 prom act	ELG1 genotoxic	Luc counter	SMN2 splice enh
CC(C(=O)N1CCCC1)N(C)CC(=O)Nc1cccc(F)c1 (stereo not drawn)	8%	-1%	-1%	0%	nt	nt
COc1ccccc1C(CNC(=O)C1COc2ccccc2O1)N1CCCC1 (stereo not drawn)	-9%	-4%	-11%	0%	nt	nt
OC1CCCN(C(=S)Nc2ccc(SC(F)F)cc2)C1 (stereo not drawn)	11µM*	14%	14%	9%	2%	?
Cc1ccc(S(=O)(=O)CCC(=O)OCC(=O)NC2CCS(=O)(=O)C2)cc1 (stereo not drawn)	3%	-1%	-1%	-3%	nt	nt
O=C(NCCS(=O)(=O)N1CCCCCC1)c1ccccc1	2%	-4%	-2%	2%	nt	nt
C#CCSc1nc(-c2cccs2)ccc1C#N	1%	-2%	1%	0%	-1%	16%
CCCN1CCN(CCCNC(=O)Cn2nc(C)n3c(cc4cc(OC)ccc43)c2=O)CC1	4%	-12%	-1%	1%	nt	nt
CC(C)CC(=O)Nc1ccc(-c2nc3ccccc3c(=O)[nH]2)cc1	2.4µM*	0.89µM*	1.1µM*	6.5µM*	-8%	3.2µM*
COCCNC(=O)c1cc2cc(Br)cc(Br)c2oc1=O	-3%	11%	2%	2%	1%	12%
COc1ccc(Nc2cc(C)c3ccccc3n2)cc1	13µM*	?	28%	?	3%	?
CSCCC(NS(=O)(=O)c1ccc(Br)cc1)C(=O)OCC(=O)NC1CC1 (stereo not drawn)	1%	-5%	-2%	-4%	-3%	13%
C[C@@]12CC[C@@H]3[C@@H](CC[C@H]4C[C@@H](O)CC[C@]43C)[C@H]1CC[C@@H]2c1cc(C(F)(F)F)n[nH]1	nt	nt	nt	nt	-6%[7.66 µM]	-8%[9.22 µM]
Cc1ccc(C(=O)c2sc3nsc(C)c3c2N)cc1	1.7µM*	2.8µM*	1.1µM*	0.58µM*	-4%	10µM*
Cc1ccccc1Nc1nnc(SCC(=O)Nc2ccccc2[N+](=O)[O-])s1	-14%	18%	-1%	-1%	0%	-3%
CCOC(=O)C1CCCN(C(=O)c2ccc(NC(=O)c3nsc4ccccc34)cc2)C1 (stereo not drawn)	12µM*	nt	nt	nt	nt	nt
Cc1c(C(=O)O)cccc1-c1ccc(/C=N/n2cnnc2)o1	-4%	-4%	-10%	7%	nt	nt
CC(=O)c1ccc(NC(=S)Nc2ccc(Br)c(Cl)c2)cc1	-13%	14%	-2%	-6%	-1%	0%
CCCCNC(=O)CNC(=O)c1nn(-c2ccc(OC)c(Cl)c2)c(=O)c2ccccc12	0%	-2%	0%	4%	nt	nt
O=C(NNc1c2ccccc2nc2ccccc12)c1ccccc1O	?	-2%	5%	-7%	-6%	-15%
O=C(c1cccs1)N1CCn2c1nc1ccccc12	?	4µM*	2.8µM*	?	?	13µM*
CCOC(=O)c1csc(NC(=O)c2ccc(OCC)cc2)n1	6.7µM*	?	11%	-6%	0%	-39%
N/C(=N\OC(=O)c1cccc(F)c1)c1ccccn1	1.1µM*	1.6µM*	3.5µM*	?	nt	nt
Cc1cccc(/C=C/c2nc3ccccc3c(=O)[nH]2)c1	1.1µM*	?	?	8.2µM*	-20%	4.5µM*
Brc1ccc(-c2cnc(-c3cccs3)o2)cc1	5.4µM*	4µM*	?	?	-3%	?
Cc1cc(C2(c3cc(C)c(O)c(C(=O)O)c3)OS(=O)(=O)c3ccccc32)cc(C(=O)O)c1O	nt	nt	nt	nt	-8%[7.66 µM]	-2%[9.22 µM]
COc1ccc(CCNC(=O)c2nn(C)cc2Cl)cc1	?	19%	20%	?	4%	11µM*
COc1cccc(-c2cc(N3C(=O)Nc4ccccc4N3O)n[nH]2)c1	15µM*	-3%	4%	1%	-1%	-6%
COc1ccc(C2=NN(S(C)(=O)=O)C(c3cccs3)C2)cc1OC (stereo not drawn)	17µM*	?	?	16%	4%	nt
COc1ccc(C(=O)Nc2ccc(C(=O)Nc3cccc(C)c3)cc2)cc1	3%	-11%	-8%	13µM*	nt	nt
